Source: PMC4336329 (PLoS ONE, 2015)
Out of some 310,000 compounds screened, about 14,000 (4.5%) showed an effect of 50% or more. Effects have a minus sign here. The list comes from a sample in which strong results are over-represented; it also holds similar structures and randomly drawn compounds.

Each molecule was assayed against human ether-à-go-go-related gene (hERG) potassium channel (human, UniProt Q12809) (assay: primary screen, population patch clamp on CHO cells stably expressing hERG; higher = less effect of the substance).
Chain of human ether-à-go-go-related gene (hERG) potassium channel (Q12809 whole entry, looked up): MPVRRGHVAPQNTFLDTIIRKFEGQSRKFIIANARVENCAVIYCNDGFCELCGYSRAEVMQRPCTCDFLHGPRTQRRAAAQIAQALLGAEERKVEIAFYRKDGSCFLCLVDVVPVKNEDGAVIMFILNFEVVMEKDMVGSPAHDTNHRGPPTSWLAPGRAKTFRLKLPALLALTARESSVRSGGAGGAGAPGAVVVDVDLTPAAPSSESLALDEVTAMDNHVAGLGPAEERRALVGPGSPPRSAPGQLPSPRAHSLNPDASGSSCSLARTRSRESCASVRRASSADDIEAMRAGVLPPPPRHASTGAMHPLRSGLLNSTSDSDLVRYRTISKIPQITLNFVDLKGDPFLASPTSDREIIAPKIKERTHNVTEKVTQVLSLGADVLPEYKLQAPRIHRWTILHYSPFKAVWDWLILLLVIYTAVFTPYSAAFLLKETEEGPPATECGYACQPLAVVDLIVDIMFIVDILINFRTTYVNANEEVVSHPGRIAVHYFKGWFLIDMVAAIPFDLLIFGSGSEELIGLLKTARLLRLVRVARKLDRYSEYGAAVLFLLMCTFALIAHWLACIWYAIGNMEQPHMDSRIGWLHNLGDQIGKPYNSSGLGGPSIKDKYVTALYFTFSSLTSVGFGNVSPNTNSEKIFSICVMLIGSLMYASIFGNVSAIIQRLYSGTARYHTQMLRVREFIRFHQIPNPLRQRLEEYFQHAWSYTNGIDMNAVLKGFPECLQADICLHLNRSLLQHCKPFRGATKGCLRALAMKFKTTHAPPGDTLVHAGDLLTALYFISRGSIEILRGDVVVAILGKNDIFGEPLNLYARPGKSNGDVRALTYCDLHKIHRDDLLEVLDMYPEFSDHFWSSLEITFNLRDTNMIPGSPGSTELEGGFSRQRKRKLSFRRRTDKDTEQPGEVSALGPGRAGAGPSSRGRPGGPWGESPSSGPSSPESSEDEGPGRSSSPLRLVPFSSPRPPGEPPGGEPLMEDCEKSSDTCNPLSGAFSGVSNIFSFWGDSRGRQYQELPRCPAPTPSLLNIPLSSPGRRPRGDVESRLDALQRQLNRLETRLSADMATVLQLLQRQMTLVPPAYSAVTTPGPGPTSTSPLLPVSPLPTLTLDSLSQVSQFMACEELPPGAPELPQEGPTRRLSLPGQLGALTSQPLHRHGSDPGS
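Note: peak tail current of the secondary pulse compared with the same well before compound.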

Structure (SMILES)	hERG current change (%, negative = inhibition) at 10uM
CCc1ccc(NC(=O)N(Cc2cccnc2)Cc2ccco2)cc1	-53.1%
COc1ccc(NC(C)=O)cc1NC(=O)CN1CCN(c2ccccn2)CC1	10.3%
Cc1nc2ccccn2c1C(=O)CSc1ccc(Cl)cc1Cl	-4.24%
O=C(COc1ccc(Cl)cc1)N1CCCCCCC1	-12.2%
CCN(CC)CCn1c(NC(=O)c2ccc(C(F)(F)F)cc2)nc2ccccc21	-25.7%
CN(C)/C=C(\C#N)C(=O)N/N=C/c1ccc(F)cc1	-10.1%
CCOC(=O)c1ccccc1NC(=S)N1CCN(C2CCCCC2)CC1	-62.3%
CC(C)CN1CCN(Cc2ccc(Oc3ncccn3)cc2)CC1CCO (stereo not drawn)	-28.5%
COc1ccc(OC)c(/C=C/C(=O)OCC(=O)NCc2cccs2)c1	17.8%
CN(C)CCCN(Cc1ccccc1)C(=S)Nc1ccc(OC(F)F)cc1	-70.3%
Cc1cc(C(=O)N2CCN(C/C=C/c3ccccc3)CC2)no1	-14.5%
COc1ccccc1-[n+]1c(C)cc(/C=C2\Sc3ccccc3N2C)cc1C.[I-]	-69.6%
CCOc1ccc(S(=O)(=O)NCCC(=O)NCc2ccco2)cc1	-0.369%
COc1cc(CNc2ccc(N3CCOCC3)c(C(=O)O)c2)ccc1OCC(N)=O	-6.95%
CCc1c(C)nc2ncnn2c1N1CCCC(C(=O)NCCc2ccc(OC)cc2)C1 (stereo not drawn)	-19.6%
CCN1CCN(CCCNC(=O)c2ccc(CS(=O)c3ccc(Br)cc3)o2)CC1 (stereo not drawn)	24.5%
c1ccc(Cn2ccnc2)cc1	19.6%
Cc1ccc(C(=O)c2ccc(N3CCOCC3)c(F)c2)cc1	-22%
CC(C)c1nnc(NC(=O)c2nc(S(=O)(=O)Cc3ccccc3F)ncc2Cl)s1	-5.79%
C=CCn1c(NCCc2ccccc2)nc2c1c(=O)n(C)c(=O)n2C	-1.17%
Cc1c(N2C(=O)c3ccc(F)cc3C2=O)c(=O)n(-c2ccccc2)n1C	13.6%

Structure (SMILES)	hERG current change (%, negative = inhibition) at 10uM
O=c1[nH]cnc2c1cnn2Cc1ccccc1Cl	11.7%
CC1=CC(C)(C)N(C(=O)C(C)N2C(=O)c3ccccc3C2=O)c2ccc(C)cc21 (stereo not drawn)	2.88%
O=C(CN1C(=O)NC(Cc2ccccc2)C1=O)Nc1ccc(OC(F)(F)F)cc1 (stereo not drawn)	-13.9%
CCN(CC(=O)Nc1c(F)cccc1F)C(=O)C1CC1	3.28%
CC(C)c1nc2oc3c(NCC4CCCO4)ncnc3c2c2c1CCC2 (stereo not drawn)	-27.4%
O=C(/C=C/c1ccc([N+](=O)[O-])cc1)N1CCN(Cc2ccccc2)CC1	-66.8%
O=C1c2cccc3cccc(c23)C(=O)N1CCN1CCN(CC(O)COc2ccc3ccccc3c2)CC1 (stereo not drawn)	-11.7%
CCCNC(=O)c1ccc(CN2CCOCC2)cc1	8.4%
O=C(O)C(=O)O.O=C(c1ccc(F)cc1)N1CCN(C2CC3CCC2C3)CC1 (stereo not drawn)	-2.85%
C=CCn1c(SCC(=O)N2CCN(c3ccccc3)CC2)nc2c([nH]c3ccccc32)c1=O	13.3%
CCN(CC)S(=O)(=O)c1ccc(-c2nnc(SCc3nnc(-c4ccc(C)cc4)o3)n2CC)cc1	-55.2%
CC(=O)OC(C(=O)NCc1ccc(F)cc1)c1ccccn1 (stereo not drawn)	4.52%
O=C(NCCCn1ccnc1)c1ccco1	-4.47%
CCNC(=O)CSc1nnc(-c2ccc(OC)cc2)n1CC(C)C	-3.51%
Cc1c(CN2CCC(C(=O)Nc3ccc(Oc4ccccc4)nc3)CC2)cnn1C	-32.8%
COc1ccc(C(=O)N/C(=C\c2ccc3c(c2)OCO3)C(=O)NCCc2nc3ccccc3[nH]2)cc1	-39.4%
C=CCNC(=S)N1CCN(CCN=CC2=C(O)CC(c3cccs3)CC2=O)CC1 (stereo not drawn)	-49.1%
COc1cccc(C(=O)N2CCN(C(=O)COc3ccc4ccccc4c3)CC2)c1	-47.4%
Cc1ccc2c(c1)C1CN(C)CCC1N2C(=O)c1cn(-c2ccccc2)nc1-c1ccccc1 (stereo not drawn)	-65.6%
CN(C)c1ccc(/C=C/c2cc[n+](C)cc2)cc1.[I-]	2.73%
CC(OC(=O)c1ccc2ncsc2c1)C(=O)N1CCCC1 (stereo not drawn)	-56.9%

Structure (SMILES)	hERG current change (%, negative = inhibition) at 10uM
CC(C)CC(NC(=O)CCCNC(=O)CCC(=O)OC1O[C@H]2OC3(C)CC[C@H]4[C@H](C)CCC(C1C)C24OO3)C(=O)O (stereo partly drawn)	1.34%
Cc1ccc2sc(N3CCN(C(=O)C4=COCCO4)CC3)nc2c1C	-15.6%
CSc1ccc(C(=O)C2CCCN(CCCn3cccn3)C2)cc1 (stereo not drawn)	-76.8%
CC(C)CNC(=O)C(=O)NCC(c1ccc2c(c1)OCO2)N1CCOCC1 (stereo not drawn)	6.81%
O=C(COc1ccccc1)N1CCCCCCC1	3.25%
CC(C)(C)c1ccc(OCC(O)CN2CCOCC2)cc1 (stereo not drawn)	-3.19%
CC(=O)c1cccc(NC(=O)NCc2ccco2)c1	-2.14%
COc1cccc(C(C(=O)NC2CCCC2)N(C(=O)c2ccco2)c2ccc(C(C)=O)cc2)c1OC (stereo not drawn)	-13.3%
Cc1cccc(OCC(=O)N2CCN(Cc3cccnc3)CC2)c1.O=C(O)C(=O)O	-3.95%
COc1ccc(NC(=O)c2coc3ccccc23)cc1OC	6.21%
Nn1c(SCC(=O)Nc2nccs2)nnc1C1CC1	6.89%
CCc1noc(C)c1C(=O)Nc1cccc(S(=O)(=O)N(C)c2ccccc2)c1	-22.1%
COCCCNC(=O)CCc1nc2cccnc2n1Cc1ccccc1	-29.8%
CSc1ccc(/C=C(/NC(=O)c2ccccc2)C(=O)N2CCN(C)CC2)cc1	-75.9%
Cl.OCCNCc1cccc(OCc2ccc(Cl)cc2)c1	-12.9%
CCOc1ccc(S(=O)(=O)N2CCOCC2)cc1NC(=O)CN1C(=O)NC2(CCCCC2)C1=O	-17.9%
CCn1c(SC(C)C(=O)N2CCOCC2)nc2sc(C)c(C)c2c1=O (stereo not drawn)	3.37%
COC(=O)c1cc(-c2c(-c3cc(OC)c(OC)c(OC)c3)noc2C)cc([N+](=O)[O-])c1	-67.8%
O=C(OCn1nnc2ccccc2c1=O)c1ccc2c(=O)n3c(nc2c1)CCC3	-7.06%
C/C=C/c1ccc(OCC(O)CN(C)Cc2ccc(SC)cc2)c(OC)c1.O=C(O)C(=O)O (stereo not drawn)	-71.2%
Cc1cc(C)c(NC(=O)CCCN2CCOCC2)c(C)c1	13.1%

Structure (SMILES)	hERG current change (%, negative = inhibition) at 10uM
NC(=O)C1CCCc2c1n(Cc1ccccc1)c1ccccc21 (stereo not drawn)	-14.7%
Brc1cccc(CNCc2cccs2)c1	-10.2%
COc1ccc(CN2CCSCC2)c(OC)c1C	13.5%
Cc1ccc(OCC(O)CNCc2ccccc2)cc1C (stereo not drawn)	-33.5%
Cc1[nH]c2ccccc2c1CCCO	10.7%
S=C(Nc1ccc(Br)cc1Cl)NC1CCN(Cc2ccccc2)CC1	-2.37%
C=CCNC(=O)CCCOc1cc(C)ccc1C	-9.84%
Cc1cccc(OCC(=O)O/N=C(\N)Cc2ccc([N+](=O)[O-])cc2)c1	-32.5%
COc1ccc(NC(C)=O)cc1NC(=O)CN1CCN(CC(=O)Nc2ccc(Cl)cc2)CC1	-69.8%
CNC(=O)c1ccccc1NC(=O)C1CC(=O)N(c2ccc(OC)cc2)C1 (stereo not drawn)	-12.3%
CCN=C1SC(CC(=O)NCC)C(=O)N1CC (stereo not drawn)	-12.5%
CC1CCCC(C)N1CC(O)COCc1ccccc1.Cl (stereo not drawn)	5.08%
Cc1c(OCC(N)=O)ccc2c(-c3ccccc3)cc(=O)oc12	5.53%
CCN(CC(=O)NCc1cccs1)C(=O)c1ccc(-c2cccc(C(F)(F)F)c2)o1	-82.3%
Cc1ccc(CN2CCN(Cc3ccc4c(c3)OCCO4)CC2CCO)cc1 (stereo not drawn)	-39.8%
COc1ccc(C[C@@H]2CN3C(=NC[C@@H]3Cc3ccc(O)cc3)N2C[C@H](C)NC(=O)CCC2CCCCC2)cc1	-80.6%
C[C@]12CCC(=O)C=C1CC[C@@H]1[C@@H]2CC[C@@]2(C)[C@H]1CC[C@]2(O)C(=O)CO	9.17%
O=C(O)C1=C[C@H](c2ccc(Br)cc2)C[C@H](OCc2ccc(CO)cc2)O1	15.1%
